Source: PubChem BioAssay (Tox21)
Inconclusive results are not listed. Activity calls are given as the source filed them. Unless noted, calls follow the shape of the full dose curve.

Columns and labels:
[1] = Nuclear factor erythroid 2-related factor 2/antioxidant responsive element (Nrf2/ARE) small molecule agonists: qHTS cell viability counter screen in human keratinocytes (AID 1919968; active = well fitted curve in the direction sought with a large enough effect in the repeat runs; an effect the other way counts as inactive or inconclusive; also: nearly all actives have a fitted effect of over 55% in size)
Outline: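 HaCaT ARE reporter line, 1,500 cells/well; 5 h settle, 37 C/5% CO2; cpd in DMSO pinned; 23 h exposure; CellTiter-Fluor, 1 h; fluorescence.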

[2] = Nuclear factor erythroid 2-related factor 2/antioxidant responsive element (Nrf2/ARE) small molecule agonists: luciferase reporter gene qHTS assay in human keratinocytes (AID 1919969); also: nearly all actives have a fitted effect of over 35% in size
[3] = biological target: Gonadotropin-releasing hormone receptor (Homo sapiens) (UniProt P30968); test: Human gonadotropin-releasing hormone receptor (GnRHR) small molecule agonists, calcium flux assay in GnRHR-HEK293 cells (AID 1920063); also: nearly all actives have a fitted effect of over 35% in size
Outline: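 GnRHR-HEK293, 1500 cells/well, 18 h 37 C/5% CO2; Ca dye 1 h 37 C; cpd pinned (DMSO), agonist mode; kinetic FL 480/540, 3 min, 1 s reads; 15 conc, n=3.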

[4] = biological target: KiSS-1 receptor (Homo sapiens) (UniProt Q969F8); test: Human kisspeptin (KISS1R) small molecule agonists, calcium flux assay in KISS1R-HEK293 cells (AID 1920064; active = well fitted curve in the direction sought with a large enough effect in the repeat runs; an effect the other way counts as inactive or inconclusive)
Outline: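 Stable human KISS1R HEK293 line; 18 h plating, 37 C/5% CO2; calcium dye 1 h 37 C; compound pin transfer; kinetic fluorescence Ex/Em 480/540, 3 min.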

[5] = G protein-coupled receptor (GPCR) small molecule agonists, calcium flux assay: HEK293 wild type cell line counter screen (AID 1920065)
Outline: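 Kinetic fluorescence at Ex/Em 480/540, recorded every second over 3 min, served as the read-out after compound addition. Each compound was tested at 15 concentrations in triplicate on cells pre-loaded with calcium dye for 1 h.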

[6] = p53 small molecule agonists, cell-based qHTS assay with human liver microsomes (AID 1963577)
Outline: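 p53RE-bla cells, 4,000/well, compound added after 5 h, with human liver microsomes 0.5 mg/mL and NADPH 0.5 mg/mL final; 16 h at 37 C, then LiveBLAzer 2 h RT, fluorescence.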

[7] = p53 small molecule agonists, cell-based qHTS assay with rat liver microsomes (AID 1963578)
Outline: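 p53RE-bla cells, 4,000/well, pre-incubated 5 h, then given compounds plus rat liver microsomes (0.5 mg/mL final) and NADPH (0.5 mg/mL final). Incubation 16 h at 37 C; beta-lactamase reporter read by LiveBLAzer fluorescence after 2 h at room temperature.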

[8] = p53 small molecule agonists, cell-based qHTS assay with human liver microsomes: qHTS cell viability counter screen (AID 1963579); also: nearly all actives have a fitted effect of over 45% in size; also: potency is read from the fitted curve at half-maximal effect
Outline: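 p53RE-bla cells, 4,000/well, dosed 5 hours after plating, with human liver microsomes (0.5 mg/mL final) plus NADPH (0.5 mg/mL final), 16 hours at 37 C. Viability read as CellTiter-Glo luminescence after 30 min at room temperature.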

[9] = p53 small molecule agonists, cell-based qHTS assay with rat liver microsomes: qHTS cell viability counter screen (AID 1963580); also: nearly all actives have a fitted effect of over 45% in size
Outline: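 p53RE-bla HCT-116 cells (4,000/well) rested 5 h at 37 C, then given Tox21 compounds in DMSO with rat liver microsomes (0.5 mg/mL final) plus NADPH (0.5 mg/mL final) for 16 h at 37 C. Viability read by CellTiter-Glo luminescence after 30 min at room temperature.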

[10] = p53 small molecule agonists, cell-based qHTS assay: qHTS cell viability counter screen (AID 1963581); also: nearly all actives have a fitted effect of over 45% in size
Outline: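 HCT-116 p53RE-bla cells, 4,000/well, plated 5 h before compound pin transfer; 16 h at 37 C; bla substrate 2 h RT; then CellTiter-Glo, 30 min RT, luminescence.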

[11] = biological target: 5-hydroxytryptamine receptor 2A (Homo sapiens) (UniProt P28223); test: 5-hydroxytryptamine receptor 2A (HTR2A) small molecule antagonists, cell-based qHTS assay (AID 1963586); also: nearly all actives have a fitted effect of over 45% in size
Outline: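 Antagonist-mode intracellular calcium assay: DOI (4 nM) added after 5 min compound pre-incubation at room temperature to dye-loaded HTR2A-CHO cells. Fluorescence followed for 3 min, sampled every second.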

[12] = biological target: 5-hydroxytryptamine receptor 2A (Homo sapiens) (UniProt P28223); test: 5-hydroxytryptamine receptor 2A (HTR2A) small molecule agonists, cell-based qHTS assay (AID 1963587); also: nearly all actives have a fitted effect of over 30% in size; also: potency is read from the fitted curve at half-maximal effect
Outline: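 HTR2A-CHO cells, plated 18 h at 37 C/5% CO2, dye-loaded 1 h at 37 C; compounds in DMSO added by pin tool (agonist mode). Intracellular calcium flux read as kinetic fluorescence on FDSS over 2 min at 1 s intervals.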

[13] = biological target: Muscarinic acetylcholine receptor M1 (Homo sapiens) (UniProt P11229); test: Cholinergic receptor muscarinic 1 (CHRM1) small molecule antagonists, cell-based qHTS assay (AID 1963588); also: nearly all actives have a fitted effect of over 40% in size; also: potency is read from the fitted curve at half-maximal effect
Outline: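 CHRM1-CHO calcium-flux assay, antagonist mode. Cells were seeded 18 h, dye-loaded 1 h at 37 C and given compound for 5 min at RT, then acetylcholine was added at 50nM. FDSS fluorescence was read 3 min; 15 concentrations, three runs.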

[14] = biological target: Beta-2 adrenergic receptor (Homo sapiens) (UniProt P07550); test: Adrenergic beta2 receptor (ADRB2) small molecule antagonists, cell-based qHTS assay (AID 1963592); also: series mostly up to about 92 µM; nearly all actives have a fitted effect of over 50% in size
Outline: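 Cells (CHO, stable ADRB2 overexpression) incubated 18-20hr at 37C; compounds added from DMSO; agonist mix (1nM isoproterenol, 100uM IBMX, 25uM Ro-20-1724) added; 0.5hr RT; d2-cAMP and anti-cAMP-cryptate added; 1hr RT; 665/615 nm read.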

[15] = biological target: D(2) dopamine receptor (Homo sapiens) (UniProt P14416); test: Dopamine D2 receptor (DRD2) small molecule agonists, cell-based qHTS assay (AID 1963594); also: nearly all actives have a fitted effect of over 35% in size
Outline: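 HEK293 cells stably expressing DRD2 were cultured 24 h at 37 C, then given Ro20-1724 (0.1 mM final) and compounds for 10 min at room temperature. NKH477 (200nM) was then added for 30 min. cAMP was read by HTRF.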

[16] = biological target: D(2) dopamine receptor (Homo sapiens) (UniProt P14416); test: Dopamine D2 receptor (DRD2) small molecule antagonists, cell-based qHTS assay (AID 1963595; active = well fitted inhibition curve with a large enough effect in the signal ratio in the repeat runs, with a control signal flat; the % refers to the signal ratio)
Outline: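 Cells were plated and grown for 24 h at 37 °C. Ro20-1724 (0.1 mM final) went in first, then compound for 10 min. NKH477 (200 nM) with quinpirole (12 nM) followed for 30 min at RT, then HTRF detection reagents for 1 h.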

[17] = p53 small molecule agonists, cell-based qHTS assay (AID 1963582; active = well fitted activation curve with a large enough effect in the signal ratio in the repeat runs, not every such curve was filed as active; the % refers to the signal ratio)
Outline: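 Reporter line: p53RE-bla. Pre-incubation 5 h, 37 C, 5% CO2; compound (DMSO, pin tool) 16 h, 37 C; B/G FRET substrate 2 h RT; fluorescence intensity read.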

[18] = cAMP Responsive Elements (CRE) small molecule agonists, cell-based qHTS assay (AID 1963590)
Outline: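 HEK 293T CRE-bla, 2,000 cells/well, 18 h preincubation 37 C/5% CO2; cpds (DMSO) pinned, 3 h; LiveBLAzer B/G FRET substrate, 2 h RT.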

[19] = cAMP Responsive Elements (CRE) small molecule antagonists, cell-based qHTS assay (AID 1963591; active = well fitted inhibition curve with a large enough effect in the signal ratio in the repeat runs, not every such curve was filed as active; the % refers to the signal ratio)
Outline: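 Beta-lactamase reporter read by FRET substrate (LiveBLAzer B/G) after 2 h at room temperature. CRE-bla HEK293T cells had received compound plus 0.25 uM (final) NKH477 for 3 h at 37 °C.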

[20] = biological target: Muscarinic acetylcholine receptor M1 (Homo sapiens) (UniProt P11229); test: Cholinergic receptor muscarinic 1 (CHRM1) small molecule agonists, cell-based qHTS assay (AID 1963589); also: nearly all actives have a fitted effect of over 35% in size
Outline: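 Human M1 in stable CHO line; 18 h plating, 1 h dye load 37 C; cpd added (agonist mode); Ca2+ fluorescence kinetic read, 1 s intervals; 15 conc, 3 runs.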
% is scaled to controls: 0 for no effect and ±100 for the full control effect.

Sequence of 5-hydroxytryptamine receptor 2A (Homo sapiens) (P28223 whole entry, looked up): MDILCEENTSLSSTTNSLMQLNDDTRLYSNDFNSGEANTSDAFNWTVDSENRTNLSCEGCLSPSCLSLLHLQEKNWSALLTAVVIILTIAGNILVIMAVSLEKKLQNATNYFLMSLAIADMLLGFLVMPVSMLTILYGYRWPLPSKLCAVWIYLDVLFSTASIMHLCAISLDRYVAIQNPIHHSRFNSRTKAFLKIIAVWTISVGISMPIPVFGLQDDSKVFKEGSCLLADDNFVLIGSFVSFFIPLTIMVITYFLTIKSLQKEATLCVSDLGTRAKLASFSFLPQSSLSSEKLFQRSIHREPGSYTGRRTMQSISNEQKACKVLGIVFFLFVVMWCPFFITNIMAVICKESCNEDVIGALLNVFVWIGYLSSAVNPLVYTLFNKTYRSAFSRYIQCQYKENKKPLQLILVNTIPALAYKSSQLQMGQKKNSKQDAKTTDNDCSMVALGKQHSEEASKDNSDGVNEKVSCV
Sequence of D(2) dopamine receptor (Homo sapiens) (P14416 whole entry, looked up): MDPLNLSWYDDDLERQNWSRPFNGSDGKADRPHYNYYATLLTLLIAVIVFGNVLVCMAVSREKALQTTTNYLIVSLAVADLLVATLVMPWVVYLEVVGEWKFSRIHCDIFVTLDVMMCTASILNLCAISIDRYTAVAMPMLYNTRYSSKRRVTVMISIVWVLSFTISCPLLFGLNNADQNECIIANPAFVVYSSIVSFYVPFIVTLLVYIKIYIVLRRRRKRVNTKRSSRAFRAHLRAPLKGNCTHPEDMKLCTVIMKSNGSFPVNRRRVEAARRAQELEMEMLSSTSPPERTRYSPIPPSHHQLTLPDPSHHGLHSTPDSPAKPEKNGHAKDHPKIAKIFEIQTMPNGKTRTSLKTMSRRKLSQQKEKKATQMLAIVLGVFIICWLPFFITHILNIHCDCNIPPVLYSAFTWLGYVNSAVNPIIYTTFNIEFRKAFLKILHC
Sequence of KiSS-1 receptor (Homo sapiens) (Q969F8 whole entry, looked up): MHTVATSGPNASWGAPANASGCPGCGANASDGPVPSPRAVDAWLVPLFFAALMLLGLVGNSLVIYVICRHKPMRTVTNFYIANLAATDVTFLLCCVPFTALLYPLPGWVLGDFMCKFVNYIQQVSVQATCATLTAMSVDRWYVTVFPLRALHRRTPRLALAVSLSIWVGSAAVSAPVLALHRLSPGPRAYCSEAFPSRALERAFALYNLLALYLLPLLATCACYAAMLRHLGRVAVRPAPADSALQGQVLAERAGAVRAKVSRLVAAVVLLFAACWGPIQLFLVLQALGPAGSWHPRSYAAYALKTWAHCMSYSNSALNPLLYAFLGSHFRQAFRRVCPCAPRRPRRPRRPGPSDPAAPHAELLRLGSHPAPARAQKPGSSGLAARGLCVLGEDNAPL
Sequence of Gonadotropin-releasing hormone receptor (Homo sapiens) (P30968 whole entry, looked up): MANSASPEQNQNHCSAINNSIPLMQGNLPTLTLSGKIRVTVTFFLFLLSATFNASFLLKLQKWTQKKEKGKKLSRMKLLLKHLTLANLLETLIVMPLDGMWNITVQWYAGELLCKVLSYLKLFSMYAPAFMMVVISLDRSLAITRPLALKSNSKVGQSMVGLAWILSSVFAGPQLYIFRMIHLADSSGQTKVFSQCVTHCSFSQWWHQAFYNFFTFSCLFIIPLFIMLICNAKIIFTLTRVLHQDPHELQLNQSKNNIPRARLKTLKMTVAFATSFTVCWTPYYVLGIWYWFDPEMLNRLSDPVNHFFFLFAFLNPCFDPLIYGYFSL
Sequence of Muscarinic acetylcholine receptor M1 (Homo sapiens) (P11229 whole entry, looked up): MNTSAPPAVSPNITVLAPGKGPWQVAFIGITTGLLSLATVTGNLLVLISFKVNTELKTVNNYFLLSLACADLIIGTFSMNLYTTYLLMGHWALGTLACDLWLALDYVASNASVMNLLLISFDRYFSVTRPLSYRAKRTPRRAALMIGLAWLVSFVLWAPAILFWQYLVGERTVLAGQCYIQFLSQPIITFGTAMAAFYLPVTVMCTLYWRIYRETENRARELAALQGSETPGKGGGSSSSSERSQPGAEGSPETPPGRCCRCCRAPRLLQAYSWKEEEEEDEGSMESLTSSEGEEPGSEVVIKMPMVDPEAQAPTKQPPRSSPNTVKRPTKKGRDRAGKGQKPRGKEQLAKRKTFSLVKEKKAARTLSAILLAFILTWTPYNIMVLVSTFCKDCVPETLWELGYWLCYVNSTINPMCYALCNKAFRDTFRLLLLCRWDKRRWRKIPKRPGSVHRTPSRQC
Sequence of Beta-2 adrenergic receptor (Homo sapiens) (P07550 whole entry, looked up): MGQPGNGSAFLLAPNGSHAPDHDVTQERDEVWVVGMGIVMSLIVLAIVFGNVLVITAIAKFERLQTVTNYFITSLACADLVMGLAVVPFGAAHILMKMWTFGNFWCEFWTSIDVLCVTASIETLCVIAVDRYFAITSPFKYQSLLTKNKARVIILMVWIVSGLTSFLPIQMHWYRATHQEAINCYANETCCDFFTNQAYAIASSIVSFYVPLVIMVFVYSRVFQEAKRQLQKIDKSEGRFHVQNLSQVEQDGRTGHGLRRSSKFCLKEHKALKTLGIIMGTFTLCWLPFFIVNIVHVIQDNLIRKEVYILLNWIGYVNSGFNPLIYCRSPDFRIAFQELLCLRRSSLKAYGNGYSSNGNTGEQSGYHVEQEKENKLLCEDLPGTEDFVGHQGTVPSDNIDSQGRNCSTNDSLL

CCCCOC(=O)[C@@H](C)Oc1ccc(Oc2ccc(C#N)cc2F)cc1
inactive: Potency [1] | Potency [2] | Potency [3] | Potency [4] | Potency [5] | Potency [6] | Potency [7] | Potency [8] | Potency [9] | Potency [10] | Potency [11] | Potency [12] | Potency [14] | Potency [15] | Potency [16]
active: Potency [13] 1.66 µM

CN1C(=O)CN=C(c2ccccc2)c2cc([N+](=O)[O-])ccc21
inactive: Potency [1] | Potency [2] | Potency [3] | Potency [4] | Potency [5] | Potency [6] | Potency [7] | Potency [8] | Potency [9] | Potency [10] | Potency [17] | Potency [18] | Potency [19] | Potency [14] | Potency [15] | Potency [16]

Cc1ccc2c(c1)C1CN(C)CCC1N2 (configuration not stated)
active: Potency [12] 0.165 µM
inactive: activity change, negative = cytotoxicity [1] -10.1% [at 19 µM] | activity, positive = activation [2] -3.42% [at 19 µM] | activity change [3] 1.2% [at 11.8 µM, stronger effect = higher value] | activation [4] -0.319% [at 15.8 µM] | activation [5] -0.508% [at 11.8 µM] | activation [6] 3.07% [at 13.5 µM] | activation [7] -0.463% [at 13.6 µM] | activity change, negative = cytotoxicity [8] -1.76% [at 13.5 µM] | activity change, negative = cytotoxicity [9] -8.73% [at 13.5 µM] | activity change, negative = cytotoxicity [10] 13.5% [at 13.5 µM] | activation [17] 0% [at 13.5 µM] | activation [20] -0.313% [at 15.8 µM] | activation [18] -1.75% [at 19 µM] | activity change, negative = inhibition [19] -7.6% [at 18.9 µM] | activity change, negative = inhibition [14] -2.7% [at 19 µM] | activation [15] -2.85% [at 19 µM]

ClCCCN1CCN(c2cccc(Cl)c2)CC1
inactive: Potency [1] | Potency [2] | Potency [3] | Potency [4] | Potency [5] | Potency [6] | Potency [7] | Potency [8] | Potency [9] | Potency [10] | Potency [17] | Potency [12] | Potency [13] | Potency [20] | Potency [19] | Potency [14] | Potency [16]

O=C(Cc1ccccc1)OCCc1ccccc1
inactive: Potency [1] | Potency [2] | Potency [3] | Potency [4] | Potency [5] | Potency [6] | Potency [7] | Potency [8] | Potency [9] | Potency [10] | Potency [17] | Potency [12] | Potency [20] | Potency [18] | Potency [19] | Potency [15] | Potency [16]

O=C(N[C@H]1CN2CCC1CC2)c1cc2ccoc2cn1
inactive: Potency [1] | Potency [2] | Potency [3] | Potency [4] | Potency [5] | Potency [6] | Potency [7] | Potency [8] | Potency [9] | Potency [10] | Potency [17] | Potency [20] | Potency [18] | Potency [14] | Potency [15] | Potency [16]

CCOC(=O)OC1=C(c2cc(C)ccc2C)C(=O)NC12CCC(OC)CC2 (configuration not stated)
inactive: Potency [1] | Potency [2] | Potency [3] | Potency [4] | Potency [5] | Potency [6] | Potency [7] | Potency [9] | Potency [10] | Potency [11] | Potency [12] | Potency [13] | Potency [20] | Potency [19] | Potency [14] | Potency [15] | Potency [16]
active: Potency [8] 40.8 µM
